Laboratory results published in PubChem BioAssay (NCATS).
Inconclusive results are not listed. A call without a number means that no potency is given here. Activity calls are given as the source filed them. Calls come from the whole dose curve; as a rule, active = well fitted inhibition curve with a large enough effect; inconclusive = small, poorly fitted or top-dose-only effect; inactive = flat fitted curve, though single readings scatter.
Potency is the fitted concentration of half-maximal effect.

Experiment: BET inhibitor-based combinations targeting novel dependencies in MECOM-rearranged (r) AML: AML-194 cell line (AID 2202237; note: nearly all actives have a fitted effect of over 40% in size)
Conditions: AML-194 (MECOM-r AML) viability, CellTiter-Glo, 48 h; series mostly up to 46 µM
Summary of the method: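 Viability of cells (500 per well) is scored by luminescent CellTiter-Glo at 48 hr post-dosing. Eleven-point titrations are normalized to DMSO and empty controls and reduced to AUC values.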
With COc1ccc2[nH]c(S(=O)Cc3ncc(C)c(OC)c3C)nc2c1 (stereo unspecified) the Potency was “inactive”. With CC(/C=C/C(=O)NO)=C\[C@@H](C)C(=O)c1ccc(N(C)C)cc1 the Potency was 1.18 µM (active). In the case of C=CC(=O)Nc1cccc(Nc2nc(Nc3ccc(N4CCN(C(C)=O)CC4)cc3OC)ncc2C(F)(F)F)c1, the Potency is reported as 18.6 µM (active). With [2H]C([2H])(Nc1nc(-c2ccccc2C([2H])(C([2H])([2H])[2H])C([2H])([2H])[2H])ncc1C)c1ccc(-n2ccnn2)cc1 the Potency was “inactive”. In the case of CC(C)NC(=O)COc1cccc(-c2nc(Nc3ccc4[nH]ncc4c3)c3ccccc3n2)c1, the Potency is reported as 16.6 µM (active). With Cc1cccc(-c2[nH]ncc2-c2ccc(F)c(-c3cnn(CCO)c3)c2)n1 the Potency was “inactive”.
